# Records with an inconclusive call do not appear. Where a call stands in place of a potency, no number is given. Activity calls are given as the source filed them. Unless noted, the call rests on the fitted dose curve; in most records, active means well fitted curve in the direction sought with a large enough effect; inconclusive means small, poorly fitted or top-dose-only effect, or another doubt; inactive means no such curve, though single readings can be large; an effect the other way counts as inactive or inconclusive.
# What was measured:
# [1] = AP1 Signaling Pathway (AID 357; active means well fitted curve in either direction with a large enough effect, not every such curve was filed as active;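 further: ME-180 reporter cells stimulated with EGF at its EC50 level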); conditions: ME-180 AP-1-bla reporter, EGF-induced, beta-lactamase ratio, 5 h; at 7.69 µM (top of the series) unless noted
# Outline: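 In this screen, ME-180 cells in Opti-MEM with 0.5% dialyzed FBS received EC50 EGF and compound titrations for 5 h. AP-1 reporter beta-lactamase was detected via CCF4 ratio, giving AC50 for positive and negative modulators.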
# [2] = NFAT Signaling Pathway (AID 444; active means well fitted curve in either direction with a large enough effect, not every such curve was filed as active;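 further: carbachol stimulus at about its EC50 of 1 µM final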); conditions: Jurkat NFAT-bla M1, carbachol, beta-lactamase ratio, 5 h; at 7.69 µM (top of the series) unless noted
# Outline: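 Jurkat cells carrying an NFAT-driven β-lactamase reporter and co-transfected muscarinic M1 receptor were treated with compound plus carbachol (1 uM final, an EC50 level) for 5 h at 37 °C. CCF4 loading followed for 1 h at RT; 460/530 nm ratio gave %activity.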
# [3] = Stat Signaling Pathway (AID 446; active means well fitted curve in either direction with a large enough effect, not every such curve was filed as active;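 further: ME-180 cervical cancer cells given 40 pM IL-6 alongside compound; SIE-controlled beta-lactamase reporter measured as 460/530 nm FRET emission ratio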); conditions: ME-180 (cervical carcinoma) SIE beta-lactamase reporter, IL-6 stimulated, 5 h; at 7.69 µM (top of the series) unless noted
# Outline: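 Emission at 460 and 530 nm (excitation 405 nm) reports SIE-controlled beta-lactamase in ME-180 cells. Cells received compound with 40 pM IL-6 for 5 hrs at 37 C; data scaled between 300 pM IL-6 and 125 nM JAK-inhibitor controls.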
# [4] = target: Mitogen-activated protein kinase 10 (Mus musculus) (UniProt Q61831); assay: JNK3 AlphaScreen Assay (AID 530; active means well fitted curve in either direction with a large enough effect, not every such curve was filed as active;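 further: kinase came from lysate of stimulated human HepG2 cells; signal reports phosphorylation of biotinylated GST-cJun 1-79 at Ser73 with 10 µM ATP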); conditions: JNK3 lysate, c-Jun phosphorylation; series mostly up to 57.1 µM
# Outline: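 Biotinylated GST-cJun(1-79) served as substrate for JNK3 in HepG2 lysates stimulated with IL-1beta and TNF-alpha. ATP was 10 uM final, pH 7.6. Ser73 phosphorylation was quantified by AlphaScreen (680 nm excitation).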
# [5] = S16 Schwann cell PMP22 intronic element firefly luciferase assay (AID 624032); conditions: S16 rat Schwann cells, PMP22 element FLuc, 24 h; series mostly up to 57.5 µM; further: potency means the concentration at half of the fitted maximal effect; nearly all actives have a fitted effect of over 30% in size
# Outline: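 Rat S16 Schwann cells stably carrying a PMP22 intronic element-driven Fluc reporter were seeded overnight, then exposed to compounds for 24 h at 37 °C. Luminescence was normalized to PTC124 (positive control) and DMSO (0% activity).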
# CP297 = assay: qHTS profiling for inhibitors of Plasmodium falciparum proliferation (AID 504749); further: nearly all actives have a fitted effect of over 60% in size; further: potency means the concentration at half of the fitted maximal effect; conditions: P. falciparum in erythrocytes, SYBR Green DNA, 72 h; series mostly up to 28.7 µM
# Outline: (§1)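 Fluorescence of SYBR Green-bound parasite DNA, read at 485/535 nm, served as the growth measure. Infected erythrocytes were cultured with compound 72 h; artemisinin (0.29 uM) and DMSO wells defined the normalization range.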
# CP315 = assay: as above; conditions: P. falciparum in erythrocytes, SYBR Green DNA, 72 h; series mostly up to 28.7 µM
# Outline: as §1
# [6] = Confirmation and Secondary Assay for Modulators of Hemoglobin Beta Chain Splicing at IVS2 654 locus (AID 910); conditions: HeLa EGFP-654 splicing reporter, GFP fluorescence, 48 h; series mostly up to 38.3 µM;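 further: per-well total GFP intensity by laser scanning cytometry after 2-day treatment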
# Outline: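 HeLa cells stably carrying EGFP interrupted by mutant beta-globin IVS2-654 intron (CMV-driven) were treated with compound for 2 days at 37C; corrected splicing was scored as total peak GFP intensity per well (488 nm excitation, 500-520 nm emission).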
# [7] = Confirmation and Secondary Assay for Modulators of Hemoglobin Beta Chain Splicing at IVS2 705 locus (AID 930); conditions: HeLa EGFP-705 splicing reporter, GFP fluorescence, 48 h; series mostly up to 38.3 µM;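 further: HeLa cells stably expressing the EGFP-705 splicing reporter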
# Outline: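 HeLa cells stably carrying EGFP interrupted by mutant beta-globin IVS2-705 intron (CMV-driven) were seeded at 500 cells/well, treated next day with compound for 2 days at 37C; corrected splicing restores EGFP, read as total peak GFP intensity per well.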
# [8] = Validation of Assay for Modulators of Lamin A Splicing (AID 1459; active means well fitted curve in the direction sought with a large enough effect in the signal ratio; the % refers to the signal ratio;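 further: cells exposed to compound for two days before reading; ratio rise marks activators and ratio drop marks inhibitors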); conditions: Lamin A splicing dual RFP/GFP fluorescence reporter; series mostly up to 9.22 µM
# Outline: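 Splicing correction is reported by an EGFP-containing lamin A minigene in stably transfected S3 HeLa cells, while DsRed2 controls for viability and nonspecific signal. Cells are exposed to compounds for 48 hrs before the GFP over RFP ratio is taken.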
# [9] = target: DNA repair nuclease/redox regulator APEX1 (Homo sapiens) (UniProt P27695); assay: qHTS Validation Assay for Inhibitors of the Human Apurinic/apyrimidinic Endonuclease 1 (APE1) (AID 1705; further: potency means the concentration at half of the fitted maximal effect;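 on activity change, negative = inhibition: TAMRA fluorescence gain over two minutes as APE1 cuts a quenched THF abasic duplex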); conditions: purified APE1 endonuclease activity, fluorescence, titration; series mostly up to 57.1 µM
# Outline: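 Endonuclease activity of human APE1 is followed as dequenching when the enzyme incises a tetrahydrofuran abasic site in a short duplex labelled 5'-TAMRA/3'-BHQ-2 (50 nM final), after 15 min enzyme–compound preincubation at room temperature.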
# [10] = Counterscreen for APE1 Inhibitors: Fluorescent Dye Displacement Validation Assay (AID 1707); conditions: fluorescent dye displacement from DNA; series mostly up to 57.1 µM
# Outline: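 Endpoint fluorescence read at 480 nm excitation / 540 nm emission; DNA-binding compounds lower signal by displacing 250 nM Thiazole Orange from 50 nM dsDNA containing a tetrahydrofuran abasic site, Tris-HCl pH7.5 buffer with NaCl and MgCl2.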
# [11] = target: Endonuclease 4 (Escherichia coli (strain K12)) (UniProt P0A6C1); assay: Counterscreen for APE1 Inhibitors: qHTS Validation Assay for Inhibitors of Endonuclease IV (AID 1708); conditions: E. coli endonuclease IV, DNA cleavage fluorescence; series mostly up to 57.1 µM
# Outline: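 Measured as reaction progress, the fluorescence gain between first and third kinetic reads after adding 50 nM TAMRA/BHQ-2 THF duplex to 2 nM enzyme preincubated 15 min with compound; 2 mM MgCl2, pH 7.5.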
# [12] = qHTS for differential inhibitors of proliferation of Plasmodium falciparum line Dd2 (AID 1882); conditions: Potency: Plasmodium falciparum Dd2 proliferation inhibition; series mostly up to 28.7 µM; further: nearly all actives have a fitted effect of over 65% in size
# Outline: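 RBC culture, 0.3% parasitemia / 2.5% Hct final; cpd added by pin tool in DMSO; 72 h, 37 C, 5% CO2; lysis buffer + SYBR Green I, o/n RT dark; FI 485/535; norm. to artemisinin 0.29 uM and DMSO.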
# [13] = qHTS for differential inhibitors of proliferation of Plasmodium falciparum line W2 (AID 1883); conditions: Potency: Plasmodium falciparum W2 proliferation inhibition; series mostly up to 28.7 µM;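 further: potency means the concentration at half of the fitted maximal effect; parasites grown with compound for 72 h before lysis and staining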
# [14] = Quantitative high throughput screen for delayed death inhibitors of the malarial parasite plastid, 96 hour incubation (AID 488745); conditions: Plasmodium falciparum growth; series mostly up to 28.7 µM; further: nearly all actives have a fitted effect of over 70% in size
# Outline: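 Two-generation (96 h) exposure of luciferase-reporter P. falciparum in erythrocytes, 2% hematocrit, 0.1% parasitemia final, 37 C, 5% CO2, RPMI 1640 with 0.5% Albumax. Growth inhibition scored by reduced luminescence.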
# [15] = Quantitative high throughput screen for delayed death inhibitors of the malarial parasite plastid, 48 hour incubation (AID 488752); conditions: Plasmodium falciparum growth; series mostly up to 28.7 µM; further: nearly all actives have a fitted effect of over 65% in size
# Outline: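 Cultures: infected erythrocytes at final 2% hematocrit and 0.1% parasitemia in Albumax-supplemented RPMI. Parasites express integrated firefly luciferase. Incubation with compound lasts 48 h before luminescent detection of remaining reporter activity.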
# [16] = target: Galactokinase (Homo sapiens) (UniProt P51570); assay: qHTS Validation Assay for Inhibitors of Human Galactokinase (GALK) (AID 493189); conditions: purified human GALK enzyme activity, qHTS 7-point titration; series mostly up to 57.5 µM
# Outline: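 Compounds were pin-transferred into ATP buffer, then GALK-galactose mix was added (final 5 nM enzyme, 100 uM galactose, 35 uM ATP). After 1 h at room temperature, remaining ATP was measured luminescently.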
# [17] = Validation screen for small molecules that induce DNA re-replication in SW480 colon adenocarcinoma cells (AID 504364); conditions: DNA re-replication phenotype (high-content imaging); series mostly up to 46.1 µM
# Outline: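 Hoechst-stained SW480 nuclei, imaged at 405 nm excitation after 48 hr compound exposure, were counted for elevated DNA content as the re-replication signal.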
# [18] = target: Voltage-gated inwardly rectifying potassium channel KCNH2 (Homo sapiens) (UniProt Q12809); assay: qHTS Assay for Small Molecule Inhibitors of the Human hERG Channel Activity (AID 588834); conditions: U2OS BacMam hERG, FluxOR thallium flux fluorescence; series mostly up to 46.1 µM;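 further: U2OS cells transduced with hERG by BacMam; top concentration of the series differs between compounds; lower thallium flux fluorescence means stronger hERG block; nearly all actives have a fitted effect of over 50% in size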
# Outline: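 Cells were infected with hERG-BacMam virus for 4 hrs at room temperature, grown overnight, then seeded at 2000/well. After dye loading and roughly 10 min compound treatment, thallium influx was triggered and fluorescence recorded.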
# Chain of Voltage-gated inwardly rectifying potassium channel KCNH2 (Homo sapiens) (Q12809 whole entry, looked up): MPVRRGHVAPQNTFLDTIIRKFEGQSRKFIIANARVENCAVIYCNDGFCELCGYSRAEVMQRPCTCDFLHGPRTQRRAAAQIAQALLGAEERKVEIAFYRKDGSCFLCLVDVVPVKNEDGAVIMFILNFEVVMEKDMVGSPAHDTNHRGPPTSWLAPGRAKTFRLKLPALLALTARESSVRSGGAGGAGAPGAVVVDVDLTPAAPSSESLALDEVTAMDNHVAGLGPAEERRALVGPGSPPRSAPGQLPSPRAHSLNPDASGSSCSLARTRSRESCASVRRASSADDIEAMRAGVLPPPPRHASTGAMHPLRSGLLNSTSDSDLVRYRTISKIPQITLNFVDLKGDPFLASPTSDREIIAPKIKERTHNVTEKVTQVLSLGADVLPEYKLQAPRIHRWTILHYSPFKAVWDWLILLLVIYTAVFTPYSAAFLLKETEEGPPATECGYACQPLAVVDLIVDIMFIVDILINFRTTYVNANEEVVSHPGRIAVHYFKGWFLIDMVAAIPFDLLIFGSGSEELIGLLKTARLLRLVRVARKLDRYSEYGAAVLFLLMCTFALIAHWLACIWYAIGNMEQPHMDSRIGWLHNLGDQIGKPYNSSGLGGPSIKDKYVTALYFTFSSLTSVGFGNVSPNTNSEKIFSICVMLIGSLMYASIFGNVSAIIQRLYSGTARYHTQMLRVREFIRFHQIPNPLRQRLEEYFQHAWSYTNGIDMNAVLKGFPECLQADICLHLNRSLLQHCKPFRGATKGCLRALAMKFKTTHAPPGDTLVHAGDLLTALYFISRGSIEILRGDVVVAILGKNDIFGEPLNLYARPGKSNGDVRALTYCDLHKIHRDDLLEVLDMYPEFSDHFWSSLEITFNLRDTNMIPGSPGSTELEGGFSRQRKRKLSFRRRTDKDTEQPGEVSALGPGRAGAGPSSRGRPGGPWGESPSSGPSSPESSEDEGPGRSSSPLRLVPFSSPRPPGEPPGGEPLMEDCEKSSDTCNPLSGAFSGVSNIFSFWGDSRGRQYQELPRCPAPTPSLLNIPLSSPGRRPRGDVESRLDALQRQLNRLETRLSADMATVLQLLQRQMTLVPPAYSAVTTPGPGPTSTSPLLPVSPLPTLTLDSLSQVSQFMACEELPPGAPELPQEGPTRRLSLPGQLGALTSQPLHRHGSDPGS
# Chain of DNA repair nuclease/redox regulator APEX1 (Homo sapiens) (P27695 whole entry, looked up): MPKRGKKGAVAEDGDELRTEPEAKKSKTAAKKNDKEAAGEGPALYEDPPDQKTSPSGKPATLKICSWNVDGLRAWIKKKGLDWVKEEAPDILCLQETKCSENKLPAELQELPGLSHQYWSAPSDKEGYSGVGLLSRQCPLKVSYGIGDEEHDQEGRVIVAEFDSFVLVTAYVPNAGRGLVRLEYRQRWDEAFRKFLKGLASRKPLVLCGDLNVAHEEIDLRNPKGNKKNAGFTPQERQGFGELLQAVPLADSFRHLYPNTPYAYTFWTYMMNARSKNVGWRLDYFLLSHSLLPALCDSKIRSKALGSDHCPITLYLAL
# Chain of Galactokinase (Homo sapiens) (P51570 whole entry, looked up): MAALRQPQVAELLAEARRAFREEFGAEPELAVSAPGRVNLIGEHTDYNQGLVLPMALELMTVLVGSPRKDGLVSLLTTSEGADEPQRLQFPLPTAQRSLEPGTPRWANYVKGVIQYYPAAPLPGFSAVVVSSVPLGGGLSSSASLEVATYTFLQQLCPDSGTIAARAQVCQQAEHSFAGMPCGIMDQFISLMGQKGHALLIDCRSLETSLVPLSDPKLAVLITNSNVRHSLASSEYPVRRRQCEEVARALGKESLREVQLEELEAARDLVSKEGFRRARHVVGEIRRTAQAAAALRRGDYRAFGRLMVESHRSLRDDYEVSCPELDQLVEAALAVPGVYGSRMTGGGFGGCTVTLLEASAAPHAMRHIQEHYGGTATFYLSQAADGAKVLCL
smiles,measurement,setting,value
C[C@@]12C(=O)OC(=O)[C@]1(C)[C@H]1CC[C@@H]2O1,"activity change, negative = inhibition",[1],-102% [at 17.2 µM] (active)
same,"activity change, negative = inhibition",[2],-99.7% [at 17.2 µM] (active)
same,"activity, negative = inhibition",[3],-85.9% [at 17.2 µM] (active)
same,outcome,[4],inactive
same,Potency,[5],0.616 µM (active)
same,Potency,CP297,3.22 µM (active)
same,Potency,CP315,5.73 µM (active)
C=C1CCC2[C@](C)(CO)C(O)CC[C@]2(C)C1C/C=C1/C(=O)OCC1O (some centres not stated),outcome,[6],inactive
same,outcome,[7],inactive
same,Potency,[5],14.4 µM (active)
same,Potency,CP297,inactive
same,Potency,CP315,inactive
CN(CCOc1ccc(C[C@H](Nc2ccccc2C(=O)c2ccccc2)C(=O)O)cc1)c1ccccn1,outcome,[4],inactive
same,outcome,[8],inactive
same,Potency,[9],inactive
same,Potency,[10],inactive
same,outcome,[11],inactive
same,Potency,[12],inactive
same,Potency,[13],8.91 µM (active)
same,Potency,[14],inactive
same,Potency,[15],inactive
same,outcome,[16],inactive
same,outcome,[17],inactive
same,Potency,[18],inactive
COC1=C(OC)C(=O)C(C/C=C(\C)CC/C=C(\C)CC/C=C(\C)CC/C=C(/C)CC/C=C(\C)CC/C=C(\C)CC/C=C(\C)CC/C=C(\C)CC/C=C(\C)CCC=C(C)C)=C(C)C1=O,outcome,[6],inactive
same,outcome,[7],inactive
C[C@H]1CC2[C@@H]3CCC4=CC(=O)C=C[C@]4(C)[C@@]3(F)[C@@H](O)C[C@]2(C)[C@@]1(O)C(=O)CO (some centres not stated),outcome,[8],inactive
same,Potency,[9],39.8 µM (active)
same,Potency,[10],inactive
same,outcome,[11],inactive
same,Potency,[12],inactive
same,Potency,[13],10 µM (active)
same,Potency,[14],inactive
same,Potency,[15],inactive
same,outcome,[16],inactive
same,outcome,[17],inactive
same,Potency,[18],inactive

# Source: PubChem BioAssay (NCATS)
